This excerpt belongs to a sample that is enriched for hits.
miR-122 inh = miR-122 sensor activation | Huh7 psiCHECK-miR122 Renilla luciferase sensor, 48 h | activation, % at 12.5 µM | actives 0.14% (n = 340,000);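 active = mean activation of 30% or more, with every replicate also reaching 30%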;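 also: higher luciferase signal means stronger suppression of miR-122 activity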
Numbers stand for hits; – = inactive.

SMILES | miR-122 inh
C[C@H](O)C#Cc1ccc2c(c1)O[C@@H](CN(C)C(=O)c1ccncc1)[C@H](C)CN([C@@H](C)CO)S2(=O)=O | –
CO[C@H]1CN(C)C(=O)c2cc(NC(=O)c3ccc(F)cc3)ccc2OC[C@@H](C)N(C)C[C@@H]1C | –
COc1cccc(NC(=O)N(C)C[C@H]2Oc3ncc(C#Cc4cccnc4)cc3C(=O)N([C@@H](C)CO)C[C@@H]2C)c1 | –
O=C(c1ccccc1)N1C[C@H]2[C@@H](c3ccccc31)[C@@H](CO)N2C(=O)c1cccc(F)c1 | –
COc1cccc(Nc2nc(NCC3CCCO3)c3ccccc3n2)c1 (stereo not given) | 51
CCC(=O)Nc1ccc2c(c1)OC[C@H](C)N(CCC(F)(F)F)C[C@@H](C)[C@@H](OC)CN(C)C2=O | –
CCC(=O)N(C)C[C@@H]1Oc2cc(C#C[C@@H](C)O)ccc2S(=O)(=O)N([C@@H](C)CO)C[C@H]1C | –
C[C@@H]1CN([C@@H](C)CO)S(=O)(=O)c2ccc(Br)cc2O[C@H]1CN(C)S(C)(=O)=O | –
C[C@H](CO)N1C[C@H](C)[C@H](CN(C)Cc2ccc(C(=O)Nc3ccccc3N)cc2)Oc2ccc(NC(=O)C3CCCCC3)cc2CC1=O | –
C[C@H]1CN([C@@H](C)CO)C(=O)c2cccc(NC(=O)Nc3ccc(C(F)(F)F)cc3)c2O[C@@H]1CN(C)CC1CCCCC1 | –
C[C@H](CO)N1C[C@H](C)[C@H](CN(C)Cc2ccncc2)Oc2ncc(C#CC(C)(C)O)cc2C1=O | –
CCC(=O)N(C)C[C@H]1Oc2cc(C#C[C@H](C)O)ccc2S(=O)(=O)N([C@@H](C)CO)C[C@H]1C | –
COc1ccc(N2CCc3c(C)nc4c(OC)cc(OC)cc4c32)c(OC)c1 | 47
CC(=O)N(C)C[C@@H]1Oc2cc(C#CC3CCCCC3)ccc2S(=O)(=O)N([C@@H](C)CO)C[C@@H]1C | –
C[C@@H]1CN([C@@H](C)CO)C(=O)Cc2cc(NC(=O)C3CCCCC3)ccc2O[C@H]1CN(C)Cc1ccc(-c2ccccc2)cc1 | 33.0
CCCNC(=O)C[C@H]1CC[C@@H]2[C@@H](COc3ccc(NC(=O)c4ccc(C(F)(F)F)cc4)cc3C(=O)N2C)O1 | 45
C[C@@H]1CN([C@@H](C)CO)C(=O)c2cc(C#Cc3ccccn3)cnc2O[C@H]1CN(C)CC1CCOCC1 | –
C[n+]1c2cc(N)ccc2cc2ccc(N)cc21 | 76
CCC(=O)Nc1ccc2c(c1)OC[C@H](C)NC[C@H](C)[C@@H](OC)CN(C)C2=O | –
CCC(=O)Nc1ccc2c(c1)OC[C@@H](C)NC[C@@H](C)[C@H](OC)CN(C)C2=O | –
C[C@H]1CN([C@@H](C)CO)S(=O)(=O)c2ccc(-c3cncnc3)cc2O[C@@H]1CN(C)C(=O)Cc1cccnc1 | –
C[C@H]1CN([C@@H](C)CO)C(=O)c2cc(Br)cnc2O[C@H]1CN(C)CC1CCOCC1 | –
Cc1cc(C(=O)Nc2cccc(O)c2)co1 | 36
C[C@@H]1CN([C@@H](C)CO)C(=O)c2cc(-c3ccc(C#N)cc3)cnc2O[C@H]1CN(C)CC1CCOCC1 | –
C[C@@H]1CN([C@@H](C)CO)S(=O)(=O)c2ccc(C3=CCCC3)cc2O[C@@H]1CN(C)C(=O)c1ccc(F)cc1 | 36.5
SMILES | miR-122 inh
CCCNC(=O)N(C)C[C@H]1Oc2cc(C#Cc3cccc(F)c3)ccc2S(=O)(=O)N([C@H](C)CO)C[C@@H]1C | –
CCC(=O)Nc1ccc2c(c1)OC[C@H](C)NC[C@@H](C)[C@H](OC)CN(C)C2=O | –
CO[C@H]1CN(C)C(=O)c2cc(NS(=O)(=O)CC(F)(F)F)ccc2OC[C@H](C)N(C)C[C@@H]1C | –
O=C(Cc1cccs1)Nc1ccc(S(=O)(=O)N2CCCCC2)cc1 | –
CO[C@@H]1CN(C)C(=O)c2cc(NC(=O)c3ccc(F)cc3)ccc2OC[C@@H](C)N(C)C[C@@H]1C | –
C[C@@H]1CN([C@H](C)CO)C(=O)c2cc(C#Cc3ccc(F)cc3)cnc2O[C@H]1CN(C)CC1CCOCC1 | –
COCC#Cc1cnc2c(c1)C(=O)N([C@@H](C)CO)C[C@H](C)[C@H](CN(C)Cc1ccccc1)O2 | –
CCC(=O)N(C)C[C@@H]1Oc2ncc(C#CC3(O)CCCC3)cc2C(=O)N([C@@H](C)CO)C[C@H]1C | –
COc1cccc2c1C(=O)c1c(O)c3c(c(O)c1C2=O)C[C@@](O)(C(=O)CO)C[C@@H]3O[C@H]1C[C@H](N)[C@H](O)[C@H](C)O1 | 68.7
COc1ccccc1-c1ccc2c(c1)O[C@@H](CN(C)S(=O)(=O)c1ccccc1)[C@H](C)CN([C@H](C)CO)S2(=O)=O | –
C[C@H](CO)N1C[C@H](C)[C@H](CN(C)Cc2cccnc2)Oc2cc(C#C[C@@H](C)O)ccc2S1(=O)=O | –
COCC#Cc1ccc2c(c1)O[C@H](CN(C)Cc1cncnc1)[C@@H](C)CN([C@H](C)CO)S2(=O)=O | –
C[C@H](CO)N1C[C@H](C)[C@H](CN(C)C(=O)Cc2cccnc2)Oc2ncc(-c3ccncc3)cc2C1=O | –
CCCNC(=O)N(C)C[C@H]1Oc2cc(-c3ccccc3)ccc2S(=O)(=O)N([C@H](C)CO)C[C@@H]1C | –
CC(C)N1C(=O)CC(Nc2ccc(N3CCOCC3)cc2)C1=O (stereo not given) | –
C[C@@H]1CN([C@@H](C)CO)S(=O)(=O)c2ccc(C3=CCCCC3)cc2O[C@@H]1CN(C)C(=O)Cc1ccncc1 | 47.6
C[C@H](CO)N1C[C@H](C)[C@@H](CN(C)C(=O)c2ccccn2)Oc2ncc(C#Cc3ccccc3)cc2C1=O | –
COCC(=O)N(C)C[C@H]1Oc2cc(C#CC(C)C)ccc2S(=O)(=O)N([C@H](C)CO)C[C@H]1C | –
COCC(=O)N(C)C[C@H]1Oc2ncc(C#Cc3ccccc3OC)cc2C(=O)N([C@@H](C)CO)C[C@@H]1C | –
O=S(=O)(C/C(=C/CO)S(=O)(=O)c1ccccc1)c1ccccc1 | 72
COCC(=O)N(C)C[C@@H]1Oc2cc(-c3cccc(F)c3)ccc2S(=O)(=O)N([C@@H](C)CO)C[C@@H]1C | –
C[C@H]1CN([C@@H](C)CO)C(=O)c2cc(C#CC3(O)CCCC3)cnc2O[C@@H]1CN(C)S(=O)(=O)c1ccccc1 | –
C[C@@H]1CN([C@H](C)CO)S(=O)(=O)c2ccc(C3=CCCCC3)cc2O[C@@H]1CN(C)S(C)(=O)=O | –
CCCN(C)C[C@@H]1Oc2cc(C#CC(C)C)ccc2S(=O)(=O)N([C@@H](C)CO)C[C@@H]1C | –
CNC(=O)C[C@H]1CC[C@@H]2[C@H](COc3ccc(NC(=O)c4cccc(OC)c4)cc3C(=O)N2C)O1 | 83
SMILES | miR-122 inh
C[C@H](CO)N1C[C@H](C)[C@@H](CN(C)S(C)(=O)=O)Oc2cc(C3=CCCCC3)ccc2S1(=O)=O | –
C[C@@H]1CN([C@@H](C)CO)C(=O)c2cc(C#CCN(C)C)cnc2O[C@H]1CN(C)C(=O)Cc1ccncc1 | –
CCOC(=O)/C(=C\C=C1/Sc2ccccc2N1CC)C(C)=O | 52
COc1ccc(-c2c(-c3ccccc3)c(C(=O)C(=O)NCCCN(C)C)n3ccc4cc(OC)c(OC)cc4c23)cc1OC | 37.5
CN1C(=O)c2cc(NC(=O)c3cccc(C(F)(F)F)c3)ccc2OC[C@H]2O[C@H](CC(=O)NCCN3CCCC3)CC[C@H]21 | 65
C[C@@H]1CN([C@@H](C)CO)S(=O)(=O)c2ccc(C#Cc3ccccn3)cc2O[C@@H]1CN(C)Cc1cccc(F)c1 | –
COCC#Cc1cnc2c(c1)C(=O)N([C@H](C)CO)C[C@@H](C)[C@H](CN(C)C(=O)Nc1ccc(OC)cc1)O2 | –
